PINK1 expr mod: A Quantitative High throughput Screen to Identify Chemical Modulators of PINK1 Expression. PINK1 immunofluorescence, high-content cytometry, 24 h. hit rate 0.2% among 410,000. AID 624263, 2012. Potency, µM (titrated, usually from 76.6 µM), for the others: top-dose activation (PINK1 increase), actives largely listed as activators; active = well fitted activation curve with a large enough effect; inconclusive = small, poorly fitted or top-dose-only effect; cell line not stated here; note: potency is the fitted concentration of half-maximal effect; % of control where 0% means no effect; nearly all actives have a fitted effect of over 65% in size
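PINK1 protein, normally rapidly degraded, was detected by immunofluorescence after 24 hour compound treatment of a stable cell line. Titration data (5 concentrations) came from laser-scanning cytometry, with CCCP-treated wells as controls.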
MCF10A rereplic: A quantitative high throughput screen for small molecules that induce DNA re-replication in MCF 10a normal breast cells. MCF 10A DNA re-replication, Hoechst nuclear intensity, 48 h. Potency, µM (highest dose often 46.1 µM), for inactives: at the top dose activity, positive = re-replication, usual class: activators. hit rate 2.9% among 350,000; note: potency is the fitted concentration of half-maximal effect; % of control where 0% means no effect; nearly all actives have a fitted effect of over 50% in size
IL1B secr inh: qHTS for Inhibitors of Inflammasome Signaling: IL-1-beta AlphaLISA Primary Screen; AID 743279, 2014; activity change, % at 57.5 µM; hit rate 4.7% among 360,000; THP-1 LPS/ATP IL-1B secretion, AlphaLISA, 16 h; hits give low values; in the data active = activity change below about -50%; inconclusive = mostly about -30% to -49%; note: % is set by controls: 0 for no effect and ±100 for the full control effect
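THP-1 cells pretreated 1 hr with compounds (up to 57.5 uM final), then stimulated with LPS (250 ng/mL final) plus ATP (1.25 mM final); secreted IL-1B measured by AlphaLISA after 16 hr, decreased signal indicating inhibition.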
ATXN2 expr inh: Primary qHTS for Inhibitors of ATXN expression | HEK-293 ATXN2-luciferase reporter, luminescence, 24 h | Potency, µM (top dose mostly 57 µM), inactives show top-dose activity change, negative = inhibition, usual class: inhibitors | hit rate 0.72% among 360,000 | AID 1745845, 2022; note: potency is the fitted concentration of half-maximal effect; % is set by controls: 0 for no effect and ±100 for the full control effect; nearly all actives have a fitted effect of over 55% in size
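qHTS (up to 57 uM final) was run with 24 h compound exposure of reporter cells at 37 °C. Each well was multiplexed: SteadyGlo luminescence measured ATXN2-luciferase expression after a fluorogenic Gly-Phe-AFC viability readout (25 uM final).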
S2 tox: Viability Counterscreen for Primary qHTS for Inhibitors of ATXN expression; Potency, µM (highest dose often 56.7 µM), actives largely listed as cytotoxic; S2 cells (HEK-293 line with an ATXN2-luciferase reporter) viability, CellTiter-Fluor protease fluorescence, 24 h; hit rate 0.49% among 400,000; note: potency is the fitted concentration of half-maximal effect; nearly all actives have a fitted effect of over 40% in size
SW480 rerep: A quantitative high throughput screen for small molecules that induce DNA re-replication in SW480 colon adenocarcinoma cells; SW480 DNA re-replication, Hoechst DNA content imaging, 48 h; Potency, µM (series often up to 46.1 µM), for inactives: top-dose re-replication activation, actives largely listed as activators; hit rate 1.8% among 340,000; note: potency is the fitted concentration of half-maximal effect; % of control where 0% means no effect; nearly all actives have a fitted effect of over 55% in size
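DNA re-replication was detected as more nuclei of elevated Hoechst intensity after 48 hr exposure to compound (23 nL pinned per well of 250 cells).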
* = called active by the depositor; i = inactive; u = inconclusive; x = no result shown; [ ] = remark or other dose. The list is not random: actives were taken first. Their share in the collection is about 7.1%. Unless noted, calls come from the whole dose curve; as a rule, active = well fitted curve in the direction sought with a large enough effect; inconclusive = small, poorly fitted or top-dose-only effect, or another doubt; inactive = no such curve, though single readings can be large; an effect the other way counts as inactive or inconclusive.

SMILES | PINK1 expr mod | MCF10A rereplic | IL1B secr inh | ATXN2 expr inh | S2 tox | SW480 rerep
O=C(NCCc1ccccc1)C(=O)NCC1CCCN1S(=O)(=O)c1ccccc1 (centres undefined) | 3% | 23µM* | 0 | -30% | i | 18µM*
CCOC(=O)c1cccc(NC(=O)c2cc3ccccn3n2)c1 | 2% | x | x | -22% | i | x
COc1ccccc1-c1c(-c2ccc(OCC(=O)NN)cc2O)n[nH]c1C(F)(F)F | 1% | u | -23 | 0% | i | 13%
Cc1ccc(/C=N/NC(=O)c2ccc(NC(=O)c3ccccc3Cl)cc2)o1 | -3% | -9% | -71* | 0% | i | 0%
COc1ccc(CNc2nc(-c3ccccc3)nc3ccccc23)cc1OC | 8% | 29% | -62* | -17% | u | -4%
CCN(Cc1ccccc1)Cc1c(O)ccc2c(=O)c(-c3ccccc3OC)c(C(F)(F)F)oc12 | 5% | x | x | 2% | i | x
Cc1ccccc1NC(=O)CCn1nc(-c2ccccc2)c2ccccc2c1=O | 2% | x | x | -24% | u | x
O=C1C(F)=CC(COC(c2ccccc2)(c2ccccc2)c2ccccc2)OC1n1cc(F)c(=O)[nH]c1=O (centres undefined) | -7% | 2.6µM* | -101* | 3.4µM* | 3µM* | 7.3µM*
O=C(Nc1ccccc1)c1cc([N+](=O)[O-])ccc1NCc1cccnc1 | 0% | 0% | -10 | x | i | 1.3µM*
COCCC(=O)NCC1Cc2cc(Cl)cc(-c3ccc4[nH]ccc4c3)c2O1 (centres undefined) | 2% | x | x | x | x | x
O=C(OCCN1C(=O)c2cccc3c(N4CCOCC4)ccc(c23)C1=O)c1ccc(Cl)cc1Cl | 5% | u | 9 | -25% | x | 5.8µM*
CC(C)n1c(NCc2cc(Cl)ccc2O)nc2ccccc21 | u | 19% | -12 | 28µM* | u | -1%
CC(=O)N1CCc2c(sc3c2c(=O)n(-c2ccccc2Cl)c(=O)n3C)C1 | 2% | x | x | 2% | i | x
N#C/C(=C\c1cccc([N+](=O)[O-])c1)c1nnc2n1CCCCC2 | 5% | 7% | -91* | 1% | i | -2%
O=C(Nc1ccc(S(=O)(=O)Nc2ncccn2)cc1)C1COc2ccccc2O1 (centres undefined) | -3% | 12% | -8 | 20% | i | -8%
O=C(CN1C(=O)C2(SCC(=O)N2c2cccc(Cl)c2)c2ccccc21)NCCc1ccccc1 (centres undefined) | -5% | x | x | u | i | x
O=C(Nc1ccc(F)cc1)NC1CCCc2ccccc21 (centres undefined) | 6% | 25% | 25 | 5% | i | -1%
O=C(CS(=O)(=O)c1ccccc1)c1ccc2c(c1)OCCO2 | 0% | -3% | -4 | 26% | u | -1%
Cc1cc(C)c2sc(N(CCCN(C)C)C(=O)c3ccc(S(=O)(=O)N4CCCc5ccccc54)cc3)nc2c1 | 6% | u | -67* | u | 28µM* | 4%
COC(=O)c1ccccc1NC(=O)N1c2ccccc2Sc2ccccc21 | 2% | 8.2µM* | -17 | 20% | i | 8%
O=C(N/N=C/c1ccsc1)c1cc(-c2cccs2)nc2ccccc12 | 15% | 5.8µM* | 7 | -20% | u | 6.5µM*
CC(NC(=O)CCC(=O)c1ccc(F)cc1)C1CC2CCC1C2 (centres undefined) | 0% | 10µM* | -21 | -14% | i | u
COc1cccc(/C=N/NC(=O)c2ccncc2)c1OC(=O)c1ccc(Br)cc1 | -1% | 15µM* | 83 | u | u | 26%
CC(C)(C)c1ccc(-c2noc(CCC(=O)Nc3cccc(Cl)c3)n2)cc1 | 8% | x | x | u | i | x
COc1cc(C(=O)Nc2ccc(C)cc2)c2ccccc2n1 | 11% | 5.8µM* | 104 | 0% | u | 21µM*
SMILES | PINK1 expr mod | MCF10A rereplic | IL1B secr inh | ATXN2 expr inh | S2 tox | SW480 rerep
COc1cc(-c2nc(C)cnc2C)cc2c1OCCN(C(=O)Cn1nc(-c3ccccc3)c3ccccc3c1=O)C2 | 0% | x | x | x | i | x
CCCC12CN3CC(CCC)(CN(C1)C3c1ccc(OCc3ccccc3)cc1)C2=O (centres undefined) | 4% | x | x | 7% | i | x
COc1ccc(C(=O)COc2ccccc2C(N)=O)cc1 | 0% | 9% | -6 | 4% | i | 2%
Cc1ccc(C(=O)C2CC2)cc1C | 1% | 1% | -3 | -6% | i | 8%
Cc1cccc(N2CCN(C(=S)c3ccc4c(c3)OCO4)CC2)c1 | 3% | 1.3µM* | 4 | -14% | i | 6.5µM*
CN(C)C(=O)c1ccc(-c2n[nH]c(=O)c3ccccc23)cc1 | 1% | 0.82µM* | -19 | -6% | i | -2%
O=C(Nc1ccc(Cl)cn1)c1cccc2ccccc12 | 9% | u | 0 | x | i | u
CC(C)c1cccc(-c2ccc3c(c2)S(=O)(=O)c2cccc(C(=O)O)c2C3=O)c1 | 1% | -11% | 4 | 8% | i | -2%
CCCC(C)Sc1nc2c([nH]1)c(=S)n(C)c(=O)n2C (centres undefined) | 10% | 16% | -102* | -30% | i | u
CCOC(=O)C1(Cc2ccccc2)CCN(Cc2ccc3c(c2)OCCO3)CC1 | 4% | -10% | 18 | 4% | i | 4%
O=C(Nc1ccccc1C(=O)OCc1cc(=O)n2c3c(sc2n1)CCCC3)c1cccc(Cl)c1 | -2% | x | x | x | x | x
COc1cc(/C=C/C(=O)c2c(O)ccc3c(C)cc(=O)oc23)ccc1O | -2% | 16% | -80* | -33% | i | 4%
COc1ccc(Nc2nc(-c3ccccc3F)nc3ccccc23)cc1OC | -2% | -8% | -61* | 5% | i | 4%
COc1ccc(NC(=O)c2sc3nc(-c4cccnc4)ccc3c2N)cc1OC | 2% | 15µM* | -14 | -1% | i | u
CCCOc1ccc(-c2cccc(NS(=O)(=O)c3ccc(CC)cc3)c2)nn1 | 5% | x | x | u | u | x
CCCCOc1ccc(S(=O)(=O)NCc2csc(-c3ccc(OC)cc3)n2)cc1 | -1% | x | x | x | x | x
Cc1cccc(-c2nnc(C3CCN(S(=O)(=O)c4cccc(Cl)c4)CC3)o2)c1 | 1% | x | x | 1.6µM* | 1.4µM* | x

Screening data as filed in PubChem.
